Screens deposited in PubChem BioAssay by National Center for Advancing Translational Sciences (NCATS).
VP16 counter: VP16 counterscreen qHTS for inhibitors of ROR gamma transcriptional activity. Potency, µM (series often up to 53.6 µM), for inactives: at the top dose activity, negative = inhibition, most hits filed as inhibitors. Drosophila S2 Gal4-VP16 UAS-luciferase, luminescence, 20 h. 3.5% of 310,000 active;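 note: Gal4-VP16 expression switched on by copper sulfate through the metallothionein promoter; nearly all actives have a fitted effect of over 50% in size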
RORgamma inh: qHTS for inhibitors of ROR gamma transcriptional activity; Nuclear receptor ROR-gamma (Mus musculus), P51450; Drosophila S2 Gal4-RORgamma UAS-luciferase reporter, 20 h; Potency, µM (titrated, usually from 53.6 µM), inactives show top-dose activity change, negative = inhibition, actives largely listed as inhibitors; 5.4% of 310,000 active; note: nearly all actives have a fitted effect of over 60% in size
Target sequence (P51450 whole entry, looked up, the tested form may be a part): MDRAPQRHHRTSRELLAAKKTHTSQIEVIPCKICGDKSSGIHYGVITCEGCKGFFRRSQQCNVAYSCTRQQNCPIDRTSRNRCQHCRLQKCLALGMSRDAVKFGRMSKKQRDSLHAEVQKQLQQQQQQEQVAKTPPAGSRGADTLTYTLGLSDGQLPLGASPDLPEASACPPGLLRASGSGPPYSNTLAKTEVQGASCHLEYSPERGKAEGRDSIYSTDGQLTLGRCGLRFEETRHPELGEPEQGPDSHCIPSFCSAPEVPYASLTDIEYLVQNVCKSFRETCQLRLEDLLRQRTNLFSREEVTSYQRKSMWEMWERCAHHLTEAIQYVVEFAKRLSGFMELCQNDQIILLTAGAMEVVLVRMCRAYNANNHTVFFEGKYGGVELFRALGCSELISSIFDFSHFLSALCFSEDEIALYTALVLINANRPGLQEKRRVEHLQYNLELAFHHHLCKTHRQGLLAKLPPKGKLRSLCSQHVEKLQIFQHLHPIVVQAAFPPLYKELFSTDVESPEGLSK
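Luciferase reporter read in Schneider cells carrying Gal4-RORγ (mouse) and UAS-Photinus luciferase; cells given compound 1 h before 700 uM copper sulfate induction, then incubated 20 h at ambient temperature.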
Luc counter: Counterscreen for Luciferase (Kinase-Glo TM) Inhibition | Kinase-Glo luciferase, ATP luminescence, 8 min | Potency, µM (doses to about 38.3 µM), for inactives: at the highest dose activity change, negative = inhibition, hits mostly inhibitors | 0.28% of 200,000 active; note: nearly all actives have a fitted effect of over 60% in size
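Compounds were added to a substrate mix at pH 7.2 (50 mM imidazole, 10 uM ATP, within the enzyme's linear range), followed by Kinase-Glo detection reagent; luminescence was measured after 8 minutes at ambient temperature.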
* marks the source's active call; other numbers are inactive results; ? = inconclusive; nt = no result given; [ ] = dose if it differs, or a comment. Most compounds without a hit are left out; they make up all but 6.4% or so of the library. Calls come from the whole dose curve; as a rule, active = well fitted curve in the direction sought with a large enough effect; inconclusive = small, poorly fitted or top-dose-only effect, or another doubt; inactive = no such curve, though single readings can be large; an effect the other way counts as inactive or inconclusive. % is set by controls: 0 for no effect and ±100 for the full control effect; potency is the fitted concentration of half-maximal effect.

SMILES | VP16 counter | RORgamma inh | Luc counter
CCOC(=O)N1CCN(C(=O)CSCc2ccc(Br)cc2)CC1 | 4% | 0% | -1%
CCOC(=O)c1sc(/N=C/c2ccc(O)cc2O)cc1C | 17% | 35% | -10%
CN(C)c1cc[n+](CC(=O)c2ccc(-c3ccccc3)cc2)cc1 | ? | -3% | 0%
COc1ccccc1/C=C/C=N/n1c(-c2ccncc2)n[nH]c1=S | ? | ? | 1%
Cc1sc(NC(=O)c2cccs2)nc1-c1ccccc1 | -14% | ? | nt
COCC(C)NC(=O)NC1(C(F)(F)F)Oc2ccc(Cl)cc2O1 (centres undefined) | 11µM* | 10µM* | nt
CCC(C)NC(=O)CNC(=O)c1nn(-c2ccc(OC)cc2OC)c(=O)c2ccccc12 (centres undefined) | 2% | 0% | nt
COc1cccc2c1C(=O)c1c(O)c3c(c(O)c1C2=O)C[C@@](O)(C(=O)CO)C[C@@H]3O[C@@H]1C[C@H](N)[C@H](O)[C@H](C)O1 | 7.9µM* | 11µM* | -15%
Cc1ccc2c(C)nc(Nc3nc(CSc4nc5ccccc5[nH]4)cc(=O)[nH]3)nc2c1 | 5.6µM* | ? | -5%
Cn1cc(S(=O)(=O)N2CCCC2)cc1C(=O)N1CCN(c2ccccc2)CC1 | -8% | -1% | nt
CC[C@H](CO)Nc1nc(Nc2cccc(Cl)c2)c2ncn(C(C)C)c2n1 | 3.2µM* | ? | nt
O=C(NCC1OCCc2ccccc21)c1cc(COc2ccc(F)cc2Cl)on1 (centres undefined) | 0% | 1% | nt
CC(C)(C)c1ccccc1NC(=S)NC1CCCC1 | 3.5µM* | 4.5µM* | nt
CCC1CCCCN1Cc1nc(Cc2ccccc2Cl)no1 (centres undefined) | 0% | -21% | nt
CN(C(=O)COC(=O)c1ccc2c(c1)OCCO2)c1ccccc1 | 2% | -17% | 3%
CCOc1ccc(N(CC(=O)NC2CCCCC2)C(=O)CCC(=O)Nc2ccccn2)cc1 | 3% | 4% | nt
NS(=O)(=O)c1ccc(N=Nc2c(O)ccc3ccccc23)cc1 | -12% | 28% | -5%
CCOc1ccccc1-c1cc(-c2n[nH]c(=S)n2CC)c2ccccc2n1 | -16% | 5.6µM* | 2%
Cc1cc(C(=O)N/N=C/c2c(CO)cnc(C)c2O)c2ccccc2n1 | -2% | -41% | nt
COc1cc(C)c(Cl)cc1S(=O)(=O)N1CCSC1 | -12% | -10% | nt
CC(O)C#C[Si](C)(C)c1ccccc1 (centres undefined) | -1% | -1% | 1%
CCOc1ccc2[nH]c(=O)c(C(c3nnnn3Cc3ccco3)N3CCN(C)CC3)cc2c1 (centres undefined) | 3.5µM* | 3.5µM* | -5%
CC1CC(c2ccccc2)NS(=O)(=O)O1 (centres undefined) | 1% | 0% | nt
COc1cc2c(cc1OC)CN(C(=S)Nc1ccccc1)CC2 | -9% | 11µM* | -3%
N#CCSc1nc2ccccc2c(=O)n1CCC(=O)NCCc1ccccc1 | -4% | 0% | 2%
SMILES | VP16 counter | RORgamma inh | Luc counter
CCOc1ccc(/C=N/NC(=S)Nc2c(C)cccc2C)cc1 | 2µM* | 1µM* | -3%
COC(=O)[C@@]1(Cc2ccc(OC)cc2)[C@H]2c3cc(C(=O)N(C)C)n(CCc4c[nH]c5ccc(O)cc45)c3C[C@H]2CN1C(=O)c1ccccc1 | 14% | 28% | -1%
COc1cccc2cc(C(=O)NCCc3ccccc3)oc12 | -27% | ? | nt
CCOC(=O)Cc1csc(NC(=O)c2ccc3ccccc3n2)n1 | ? | 6.3µM* | nt
CCCN1CCN(C(=O)c2oc3c(Cl)cccc3c2C)CC1 | -5% | -20% | nt
COc1ccc(-c2noc(N3CCC(C(=O)NCCCN4CCCCC4)CC3)n2)cc1 | 1% | -19% | nt
CC(C)=CC(=O)Oc1ccc(C(=O)N(C)c2ccccc2I)cc1 | 22% | 33% | nt
Cc1cc(C)nc(N/N=C/c2ccccc2OCc2cccc(Br)c2)n1 | 35µM* | 50µM* | 3%
C/C(=N\NC(=O)c1n[nH]c2c1CCC2)c1cccs1 | 3.5µM* | 2.5µM* | nt
COc1ccc(N2C(C)=CS/C2=C(/C#N)c2nnc(N3CCOCC3)n2-c2ccccc2)cc1 | 0% | 13µM* | 7%
CC(C)CC(C(=O)NC(C)(C)C)N(Cc1cccs1)C(=O)c1snc(C(N)=O)c1N (centres undefined) | 6% | 17% | 2%
COc1ccccc1S(=O)(=O)CC(O)COc1ccc(C#N)cc1 (centres undefined) | 3%[10 µM] | 15% | 0%
CCOC(=O)NNC(=O)NCCCCCCNC(=O)NNC(=O)OCC | 8% | 12% | nt
CN(C)CCCN(C(=O)c1ccc(Cl)s1)c1nc2cc3c(cc2s1)OCO3 | ? | 0% | nt
CCOC(=O)c1ccc(NC(=S)N2CCN(CCN=CC3=C(O)CC(C)(C)CC3=O)CC2)cc1 | ? | 13µM* | 1%
CCOC(=O)c1cc2c(ccc3nc(C)c(C)c32)[nH]c1C | -16% | -23% | nt
CCN(C(=O)C(C)N1C(=O)/C(=C/c2ccco2)SC1=S)C1CCS(=O)(=O)C1 (centres undefined) | -8% | -19% | nt
Cc1cc(N2CCN(C(c3ccccc3)c3ccccc3)CC2)n2ncnc2n1 | 13% | 12% | -3%
CNC(=S)N1N=C(c2cccs2)CC1c1ccc(F)cc1 (centres undefined) | 20% | ? | nt
CCSc1nnc(NC(=O)CSc2nnc(C)c(=O)n2N)s1 | -13% | 6% | 2%
CCOC(=O)N1CCN(Cc2nnc(-c3cccc(Br)c3)o2)CC1 | -8% | 5% | nt
COc1ccc(-c2cc(=Nc3ccc(C(=O)O)cc3)c3cc(C)ccc3o2)cc1 | ? | -39% | -1%
CCC1=NN(C(=O)c2ccc(Cl)cc2)C(O)(c2ccc(C)cc2)C1 (centres undefined) | 25µM* | 18µM* | nt
COc1cc(CCNC(C)=O)c(C(=O)/C=C/c2cccc(OC)c2OC)cc1OC | 24% | ? | 1%
COc1ccc2c(c1OC)C(Cc1ccccc1)N1CCc3cc4c(cc3C1=C2)OCO4 (centres undefined) | 14µM* | ? | -19%
SMILES | VP16 counter | RORgamma inh | Luc counter
COc1ccc(-c2nn(-c3ccccc3)cc2/C=N/Nc2ccccn2)cc1 | 4µM* | 1.6µM* | -3%
O=C(CN1CCCCC1)NNc1nc(-c2ccccc2)c2cc(Cl)ccc2n1 | 4µM* | 5µM* | -3%
NS(=O)(=O)c1ccc(CCNC(=O)CNC(=O)c2ccccc2F)cc1 | 12% | -1% | nt
COC(=O)c1ccc2nccnc2c1 | 1% | 24% | nt
O=C(CN1CCN(c2ccc(O)cc2)CC1)Nc1cc([N+](=O)[O-])ccc1Cl | ? | -4% | 1%
CCc1nnc(NC(=O)c2cc(-c3ccccn3)nc3ccc(Br)cc23)s1 | ? | 20µM* | nt
CCn1c(C)nc2cc(S(=O)(=O)C(F)(F)C(F)C(F)(F)F)ccc21 (centres undefined) | 4µM* | -25% | -2%
Cc1cc(C)c(NC(=O)c2cc(C(=O)O)ccc2C(=O)O)c([N+](=O)[O-])c1 | -2% | 0% | 2%
CC(NC(=O)c1cnc2ccccc2n1)c1ccccc1 (centres undefined) | 8% | ? | nt
Cc1ccc(S(=O)(=O)CCC(=O)c2ccc(O)cc2O)cc1 | ? | 14µM* | -1%
COc1ccc(-c2cc(C(=O)OCC(=O)c3c(N)n(C)c(=O)n(C)c3=O)c3ccccc3n2)cc1 | -5% | 16% | 0%
COc1ccccc1NC(=S)NNC(=O)c1ccncc1 | -3% | -35% | 1%
Cc1c(C)n(Cc2ccc(F)cc2)c2ccc(C(=O)NCCN3CCOCC3)cc12 | 15% | 4% | nt
C/C(=N\Nc1nc2ccccc2s1)c1ccc2c(c1)OCO2 | ? | ? | -3%
CCOC(=O)c1[nH]cnc1C(=O)Nc1ccccc1OC | -11% | 2% | 3%
C=CCn1c(-c2csc(-c3ccc(OC)c(OC)c3)n2)n[nH]c1=S | ? | 2µM* | 0%
